Laboratory results published in PubChem BioAssay (NCI).
This is part of a sample that, as a whole, favours compounds with a hit. Of some 83,000 tested, about 20% had one in any assay.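 Percent growth is the endpoint: 0 to 100 indicates growth inhibition (40 means 60% inhibition), 0 means no net growth, and negative values indicate cell death.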 Values without a mark were called inactive. Activity calls are given as the source filed them. Rule for the calls: active = growth percent below 10; inactive = the rest.

Each compound was assayed on RPMI-8226 leukemia (assay: NCI-60 one-dose screen, 48 h (100 = growth as untreated, 0 = no growth, -100 = all killed)). Conditions: 10 µM unless noted.

Compound | growth
COc1ccc(C2SCC(=O)N2NC(=O)c2ccc(NC(=O)c3ccccn3)cc2)cc1OC (stereo not drawn) | 96.3%
O=C(O)c1cn(C2CC2)c2cc(N3CCN(S(=O)(=O)c4ccc(Cl)c(Cl)c4)CC3)c(F)cc2c1=O | 4.86% (active)
COc1ccc(/C=C/C(=O)c2ccc(B(O)O)cc2)cc1O | 6.12% (active)
O=C(Nc1ccc(OCc2nnc(-c3ccc(Cl)cc3)o2)c(F)c1)Nc1ccc(Cl)c(Cl)c1 | 57%
COc1cc(/C=C2\C=C(c3ccc(F)cc3)N(Cc3ccccc3)C2=O)cc(OC)c1OC | 50.7%
Cc1cc(C)c(NC(=O)c2sc3nc4c(cc3c2N)CN(Cc2ccccc2)CC4)c(C)c1 | 20.9%
COc1cccc(-c2nc3sccn3c2-c2ccnc(NCCCNS(=O)(=O)c3ccccc3)n2)c1 | 28%
COc1cc(NCCN=C(N)NC(N)=NC(C)C)c2ncccc2c1 | 73.3%
Cc1ccc(Nc2ncnc3c2sc2ncccc23)cc1 | 105%
CCOC(=O)C1=C(CSC(=S)N(C2CCCCC2)C2CCCCC2)N(C)C(=O)NC1c1ccccc1 (stereo not drawn) | 35.8%
CC(C)C[C@H](NC(=O)[C@@H](Cc1ccccc1)n1ccc(Nc2ccccc2)cc1=O)B(O)O | -16% (active)
COc1cccc(-c2nc3sccn3c2-c2ccnc(NCCCNS(=O)(=O)c3ccc(F)cc3)n2)c1 | 17.4%
O=S(=O)(NCCCNc1nccc(-c2c(-c3ccccc3)nc3sccn23)n1)c1ccc(F)cc1 | 38.8%
